Screens as filed in PubChem BioAssay.
D2 ag-1: agonists of human D2 dopamine receptor (beta-arrestin). DiscoveRx PathHunter D2 beta-arrestin, luminescence, 90 min; 100% = 57 uM dopamine signal. activation, % (no concentration beside the values). 360,000 tested, 0.084% active; in the data active = activation above about 40%; inconclusive = between about 15% and that limit
Target sequence (P14416 whole entry, looked up): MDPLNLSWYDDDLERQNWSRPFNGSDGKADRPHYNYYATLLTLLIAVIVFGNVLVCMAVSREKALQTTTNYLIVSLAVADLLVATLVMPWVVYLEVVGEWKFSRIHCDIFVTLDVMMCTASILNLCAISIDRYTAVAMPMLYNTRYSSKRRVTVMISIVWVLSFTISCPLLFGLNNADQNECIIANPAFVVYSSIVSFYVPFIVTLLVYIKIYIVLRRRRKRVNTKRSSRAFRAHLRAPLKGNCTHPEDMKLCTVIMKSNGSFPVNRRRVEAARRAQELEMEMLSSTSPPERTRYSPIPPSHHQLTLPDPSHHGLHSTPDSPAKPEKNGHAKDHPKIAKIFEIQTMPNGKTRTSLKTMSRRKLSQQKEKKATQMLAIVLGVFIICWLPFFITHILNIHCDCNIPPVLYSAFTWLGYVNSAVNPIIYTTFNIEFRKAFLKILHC
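Agonist mode: compounds alone added to overnight-plated D2 PathHunter cells for 90 min at 37 C, with 57 uM final dopamine (EC100) defining full response. Beta-arrestin recruitment detected by chemiluminescent reagent, read after 1 h at ambient temperature.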
D2 ag-2: activates the human D2 dopamine receptor; 340,000 tested, 0.53% active; P14416; AID 485358; activation, % at 2 µM; HEK293 T-REx D2 cells, calcium flux agonist mode;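 active = activation over 3 SD above normal in the single-dose calcium agonist read, cut at about 30% in these data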
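Agonism is scored from calcium flux in a force-coupled, inducible HEK293 cell line expressing D2, read kinetically for 180 s after compound addition against dopamine controls.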
D2 PAM-1: human D2 receptor positive allosteric modulation. P14416. DiscoveRx D2 beta-arrestin cells, luminescence, 90 min; 100% = 57 uM dopamine signal. potentiation, % (concentration not given with the values). 360,000 tested, 0.23% active. AID 624464; in the data active = potentiation above about 50%; inconclusive = mostly about 30% to 49%
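D2 cells co-treated with compound plus 50 nM dopamine (EC20) for 90 min at 37 deg C to detect potentiation. Beta-arrestin recruitment was read as enzyme-fragment luminescence after 1 h at ambient temperature. Full response was set by 57 uM dopamine.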
D2 PAM-2: positive allosteric modulators of human D2 dopamine receptor; P14416; HEK293 T-REx D2, calcium flux, EC20 dopamine potentiation; potentiation, % at 10 µM; 340,000 tested, 0.34% active;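 active = potentiation over 3 SD above the plate norm, cut at about 30% in these data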
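Tetracycline-induced Hek293 Trex D2 cells, force-coupled to calcium, loaded with no-wash calcium dye. Compound added with 180 s kinetic read for agonism, then EC20 dopamine and a further 180 s read for potentiation.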
D2 antagonist: D2 dopamine receptor (human) antagonism. P14416. HEK293 TREx D2 cells, calcium flux, dopamine EC80. inhibition, % at 10 µM. 340,000 tested, 2% active; in the data active = inhibition above about 30%; inactive = below that, where a call was filed
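HEK293 T-REx D2 cells, tet-induced, calcium dye no-wash. Cpd pintool add, 180 s kinetic, then EC80 DA, 180 s kinetic. Ca flux read.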
D3 ag: D3 receptor agonism confirmed, beta-arrestin readout; shares compounds with D2 ag-2; DiscoveRx D3 beta-arrestin cells, luminescence, 90 min; Potency, µM (titrated, usually from 76.9 µM), usual class: activators; 2,300 tested, 4% active; AID 720506; note: nearly all actives have a fitted effect of over 70% in size
D2 ag-3: counter-screen for D3 agonists: human D2 dopamine receptor agonism; shares compounds with D2 ag-2; DiscoveRx PathHunter D2 beta-arrestin, luminescence, 90 min; response scale: percent relative to full dopamine signal; Potency, µM (series often up to 76.9 µM), hits mostly activators; 2,300 tested, 5.9% active; AID 720507; note: nearly all actives have a fitted effect of over 70% in size
Of the large screens only hits and unclear results are named; the others gave an inactive call (follow-up assays come after a bar, where shown). Most compounds without a hit are left out; they make up all but 2.4% or so of the library. Unless noted, calls come from the whole dose curve; as a rule, active = well fitted activation curve with a large enough effect; inconclusive = small, poorly fitted or top-dose-only effect; inactive = flat fitted curve, though single readings scatter.

c1ccc(N2CCN(c3nc(-c4cccs4)nc4ccccc34)CC2)cc1	none (no result: D2 ag-2, D2 antagonist)
CC(Nc1n[nH]c(=O)[nH]c1=O)C(=O)N/N=C/c1ccccc1 (stereo unspecified)	none | D3 ag inactive | D2 ag-3 inactive
O=C(COc1ccc(Cl)cc1)NNC(=O)c1cccnc1	none | D3 ag inactive | D2 ag-3 inactive
COc1ccc(-c2csc(C(NC(C)=O)c3ccccc3)n2)cn1 (stereo unspecified)	none (no result: D2 ag-2, D2 PAM-2, D2 antagonist)
CN(C(=O)C1=CC(c2ccc3c(c2)OCO3)=NS(=O)(=O)N1C)c1ccccc1	none (no result: D2 ag-1, D2 PAM-1, D2 antagonist)
COc1ccc(OC)c(NC(=O)Cn2cc(C(=O)c3cccs3)c3ccccc32)c1	none (no result: D2 ag-1, D2 PAM-1, D2 antagonist)
CCCC(c1nnnn1Cc1ccc(OC)cc1)N1CCN(c2ccccc2)CC1 (stereo unspecified)	D2 ag-1 inconclusive, D2 ag-2 45 | D3 ag inactive | D2 ag-3 inconclusive
N#C/C(=C\c1ccccc1C(F)(F)F)C(=O)Nc1ccccc1	none
Cn1c(SCc2ccc(Br)cc2)nc2ccccc2c1=O	none
Nc1nc(N2CCN(Cc3ccccc3)CC2)n[nH]1	D2 ag-1 68, D2 ag-2 94, D2 PAM-1 inconclusive | D3 ag inconclusive | D2 ag-3 4.5µM
CC(C)N(Cc1ccccc1)C(=O)CN1C(=O)c2ccccc2C1=O	none
CC(C)N1CCc2c(sc(NC(=O)C3CCCCC3)c2C(N)=O)C1	none
COc1ccc(Cl)cc1NC(=O)c1nn(C)c2c1CS(=O)(=O)c1ccccc1-2	none (no result: D2 ag-1, D2 PAM-1, D2 PAM-2, D2 antagonist)
O=S(=O)(c1ccc(NC(=S)N/N=C/c2c3ccccc3cc3ccccc23)cc1)N1CCOCC1	none | D3 ag inactive | D2 ag-3 inactive
O=C(c1ccccc1)[C@@H]1[C@@H](C(=O)c2ccc(F)cc2)[C@@]2(C(=O)Nc3ccccc32)[C@H]2c3ccccc3C=CN12	D2 ag-2 56.7 | D3 ag inactive | D2 ag-3 inactive
CCC1CN(C(=O)Nc2ccc(C)c(F)c2)c2ccccc2S1 (stereo unspecified)	none (no result: D2 ag-1, D2 PAM-1, D2 antagonist)
CC(=NCCc1c(C)[nH]c2ccc(OC(F)(F)F)cc12)C1=C(O)CC(c2ccccc2)CC1=O (stereo unspecified)	none | D3 ag inactive | D2 ag-3 inactive
CCOC(=O)c1ccc(-n2cccc2/C=C2\NC(=O)NC2=O)cc1	none (no result: D2 ag-1, D2 PAM-1) | D3 ag inactive | D2 ag-3 inactive
COc1ccccc1Nc1nn2c(=O)c3ccc(C(=O)NCc4ccc(F)cc4)cc3nc2s1	none (no result: D2 ag-1, D2 PAM-1, D2 antagonist)
CCc1ccc(NC(=O)c2ccc3c(=O)n4c(nc3c2)CCCCC4)cc1	none
COc1ccc(N2C(S)=C(C#N)C(=O)NC2c2ccco2)cc1 (stereo unspecified)	D2 ag-2 50.0 | D3 ag inactive | D2 ag-3 inactive
Cc1cccc(NC(=O)COc2coc(CN3CCN(c4ccccc4)CC3)cc2=O)c1C	D2 ag-1 inconclusive, D2 ag-2 43 | D3 ag inactive | D2 ag-3 inactive
Cc1ccc(Nc2nnc(SC(C)C(=O)NCC3CCCO3)s2)cc1C (stereo unspecified)	none
O=C(CSc1nc(=O)n(Cc2ccncc2)c2c1CCC2)Nc1cccc(F)c1	none (no result: D2 ag-1, D2 PAM-1, D2 antagonist)
COC(=O)Nc1ncc(CN2CCC(c3ccccc3)CC2)s1	D2 ag-2 84.8, D2 antagonist 98.1 | D3 ag inactive | D2 ag-3 inactive
Brc1ccc(CN2CCN(c3ccccc3)CC2)o1	D2 ag-2 72, D2 antagonist 50 | D3 ag inactive | D2 ag-3 inactive
NC(=O)NC(=O)COC(=O)[C@H](Cc1ccccc1)NC(=O)c1cccs1	none | D3 ag inactive | D2 ag-3 inactive
Cc1ccnc(NC(=O)CC(NC(=O)c2ccccc2Cl)c2ccccc2)c1 (stereo unspecified)	none
CC(C)(C)OC(=O)NCCCCCNC(=O)c1[nH]cnc1C(=O)Nc1ccc(Cl)cc1	none
OCCC1CN(C2CCN(c3ccccc3F)CC2)CCN1Cc1ccccc1 (stereo unspecified)	none | D3 ag inactive | D2 ag-3 inactive
